# In PubChem BioAssay (EPA / NIEHS):
# Records with an inconclusive call do not appear. Active and inactive are the calls of the source. Rule for the calls, unless noted: active = hit-call score of the fitted dose curve at least 0.9, where 1 is the maximum; inconclusive = response in the unintended direction; inactive = score below 0.9.
# How the values were obtained:
# [1] = read-out: HMG-CoA synthase (HMGCS2), HMGCS2 (gene 3158); assay: CLD_HMGCS2_48hr: CellzDirect (CLD) Gene Expression Assay for HMG-CoA synthase (HMGCS2) at 48 hours (AID 2283711)
# In short: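 mRNA induction read by qNPA chemiluminescence, 48 h after dosing. Cultured primary human liver cells (two donor preparations) received fresh compound daily over two days against 0.2% DMSO vehicle; morphology-based cytotoxicity noted alongside.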
# [2] = CEETOX_H295R_MTT_cell_viability: Viability Assessment in the CeeTox HT-H295R MTT Assay (AID 2283718; active = hit-call score of the fitted dose curve at least 0.9, where 1 is the maximum; inactive = score below 0.9)
# In short: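 Human H295R adrenal cells, prestimulated 48 h with 10 uM forskolin, were exposed 48 h to chemicals in 0.1% DMSO. Viability was measured in the same wells by MTT (0.5 mg/ml, 4 h, 37 C), absorbance 570/650 nm, as percent of controls.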
# [3] = Tanguay_ZF_120hpf_ActivityScore_legacy: (Legacy) Oregon State University Tanguay Lab 120 Hour Post-fertilization zebrafish Assay Score for Activity (AID 2283742);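 for AC50: dechorionated Tropical 5D wild-type zebrafish embryos held singly per well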
# In short: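 Dechorionated 5D embryos, one per well, static exposure 6–120 hpf, 28C, sealed and dark; final DMSO 0.64% (vol/vol). Brightfield binary scoring of mortality plus 18 endpoints; gain-of-signal fit versus DMSO baseline.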
# [4] = STM_H9_OrnithineISnorm_perc: Stemina devTOX quickPredict H9 human embryonic stem cell (hESC)-based Assay for Ornithine (ORN) Metabolite Biomarker, Normalized (AID 2283712; active = hit-call score of the fitted dose curve at least 0.9, where 1 is the maximum; inactive = score below 0.9;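 note: ornithine released into spent medium during last day measured by mass spectrometry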)
# In short: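 Ornithine in spent medium from the last 24 h of a 72 h exposure, deproteinised and quantified by UPLC-HRMS against an isotope-labelled internal standard, expressed relative to 0.1% DMSO. Pluripotent H9 cells; compound refreshed every 24 h.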
# [5] = STM_H9_CystineISnorm_perc: Stemina devTOX quickPredict H9 human embryonic stem cell (hESC)-based Assay for Cystine (CYSS) Metabolite Biomarker, Normalized (AID 2283713; active = hit-call score of the fitted dose curve at least 0.9, where 1 is the maximum; inactive = score below 0.9)
# In short: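 Cystine in spent media from the last 24 h of a 72 h H9 hESC exposure (daily re-dosing), measured by UPLC-HRMS. Values normalized to isotopic internal standard, then to 0.1% DMSO; viability via CellTiter-Fluor.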
# [6] = STM_H9_OrnCyssISnorm_ratio: Stemina devTOX quickPredict H9 human embryonic stem cell (hESC)-based Assay for Ornithine (ORN):Cystine (CYSS) Ratio (AID 2283714)
# In short: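 UPLC-HRMS of spent media: ORN/CYSS ratio of internal-standard-normalized percentages, DMSO (0.1%) baseline. Pluripotent H9 hESCs, 72h exposure, daily re-dosing with fresh media; last 24h media collected.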
# [7] = ArunA_CellTiter_hNC: Viability Assessment in the ArunA Biomedical's Oris Neural Crest (hNC) Cell Migration Assay (AID 2283752)
# In short: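 After a 72 h chemical exposure, viability of hNC cells is read with CellTiter Aqueous One and fitted as signal loss relative to DMSO. Cells were seeded at 60,000/well on Matrigel and cultured 16 h at 37 C beforehand.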
# [8] = ArunA_Migration_hNP: ArunA Biomedical's Oris Neuroprogenitor (hNP) Cell Migration Assay (AID 2283754)
# Method: ArunA_Migration_hNP is a cell-based, single-readout assay that uses human H9-derived neuroprogenitor stem cells (hNP1). Measurements were taken 72 hours after chemical dosing in a 96-well plate.ArunA_Migration_hNP is an assay component measured from the ArunA_Migration_hNP assay. It is designed to make measurements of cell migration, a form of distribution reporter, as detected with fluorescence intensity signals by HCS Fluorescent Imaging technology. Data from the assay component ArunA_Migration_hNP was analyzed at the endpoint, ArunA_Migration_hNP, in the positive analysis fitting direction relative to DMSO as the negative control and baseline of activity. Using a type of distribution reporter, loss-of-signal activity can be used to understand the cell migration. To generalize the intended target to other relatable targets, this assay endpoint is annotated to the neurodevelopment intended target family, where the subfamily is migration.
# To assess the hNP and hNC migration and cell titer endpoints, 60,000 cells per well were plated onto Matrigel in basal growth medium with LIF and bFGF in a 96-well plate format. Plates were incubated for 16 h at 37C followed by a 72 h exposure to chemical in the test medium. For the migration endpoints, cells were seeded and incubated in presence of 'seeding stoppers' to prevent cell migration and growth into the detection zone. At the beginning of chemical exposure, stoppers were removed, and growth medium was replaced with test medium. In the case of the stopper control wells, stoppers remained in place following replacement of growth medium with test medium. Following 72 -h exposure to the test medium, cells were stained at 37C for 30-60 min with calcein-AM. Cell viability in the detection zone was quantitated using a Flexstation3 microplate reader (ex494 nm/em 517 nm). Corresponding cell titer endpoints were assessed for the hNP and hNC cells using the Promega CellTiter Aqueous One Solution Cell Proliferation Assay (Cat no. G3581; CellTiter 96). Finally, to gain insight into the mechanisms by which cells migrate into the detection zone, Ki-67 expression was quantified for 10 additional chemicals in the hNP and hNC systems. Additionally, cytochalasin D was used as a positive control to inhibit cell migration. Supplementing the AB2 Basal Medium: 1. Decontaminate the external surfaces of all supplement vials and the medium bottle with ethanol or isopropanol. 2. Aseptically open each supplement vial and add the amount indicated below to the basal medium with a pipette. To make 100 ml of complete medium: AB2 Neural Medium 96 mL, ANS Supplement 2 mL, bFGF (50 ug/mL) 40 uL, LIF (10 ug/mL) 100 uL, L-Glutamine (200 mM) 1 mL, Penicillin (5,000 U/mL)/ Streptomycin (5,000 ug/mL) 1 mL. 3. […]
# [9] = test system: Thyroperoxidase (TPO), gene 445522; assay: CCTE_Simmons_GUA_TPO: CCTE's Guaiacol Assay for Thyroperoxidase (TPO) Inhibition, Simmons Lab (AID 2283750)
# In short: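 Porcine thyroid microsomes (25 ug) in 200mM potassium phosphate, preincubated 30 s at 37C with compound (8 concentrations, 5 nM–87.5 uM) and 35mM guaiacol; 1mM H2O2 starts reaction. Absorbance change at 450nm over first 80 s; loss of signal versus DMSO, three replicates.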
# [10] = ArunA_CellTiter_hNP: Viability Assessment in the ArunA Biomedical's Oris Neural Crest (hNC) Cell Migration Assay (AID 2283753)
# In short: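 Viability read with CellTiter 96 Aqueous One after 72 h chemical exposure of human hNP1 neuroprogenitors, which were plated on Matrigel in LIF/bFGF medium 16 h beforehand. Endpoint fitted in positive direction relative to DMSO.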
compound,measurement,setting,value
O=C(O)c1cc(Oc2ccc(C(F)(F)F)cc2Cl)ccc1[N+](=O)[O-],AC50,[1],0.026 µM (active)
same,outcome,[2],inactive
same,outcome,[3],inactive
CNc1cnn(-c2cccc(C(F)(F)F)c2)c(=O)c1Cl,outcome,[4],inactive
same,outcome,[5],inactive
same,outcome,[6],inactive
same,outcome,[2],inactive
same,outcome,[3],inactive
CC1=NNC(=O)N(/N=C/c2cccnc2)C1,outcome,[1],inactive
same,outcome,[4],inactive
same,outcome,[5],inactive
same,outcome,[3],inactive
same,outcome,[7],inactive
same,outcome,[8],inactive
N#CSCSC#N,outcome,[1],inactive
same,AC50,[4],20.5 µM (active)
same,AC50,[5],7.75 µM (active)
same,AC50,[6],14.2 µM (active)
same,AC50,[3],17.9 µM (active)
CC(=NC#N)N(C)Cc1ccc(Cl)nc1,outcome,[1],inactive
same,outcome,[3],inactive
CC(C1CC1)C(O)(Cn1cncn1)c1ccc(Cl)cc1 (stereo not given),outcome,[1],inactive
same,AC50,[4],50 µM (active)
same,AC50,[5],83 µM (active)
same,AC50,[6],77.4 µM (active)
same,outcome,[2],inactive
same,AC50,[3],26.2 µM (active)
CN1COCN(Cc2cnc(Cl)s2)C1=N[N+](=O)[O-],outcome,[1],inactive
same,outcome,[3],inactive
C#CCC1=C(C)C(OC(=O)C2C(C=C(C)C)C2(C)C)CC1=O (stereo not given),outcome,[2],inactive
same,outcome,[3],inactive
CNC(=O)ON=C(C)SC,outcome,[2],inactive
same,outcome,[3],inactive
CON=C(C(=O)OC)c1ccccc1CON=C(C)c1cccc(C(F)(F)F)c1,outcome,[4],inactive
same,outcome,[5],inactive
same,outcome,[3],inactive
CCOP(=O)(SC(C)CC)N1CCSC1=O (stereo not given),outcome,[3],inactive
CN(C)NC(=O)CCC(=O)O,outcome,[2],inactive
same,outcome,[3],inactive
CSc1nnc(C(C)(C)C)c(=O)n1N,AC50,[4],0.0961 µM (active)
same,outcome,[5],inactive
same,outcome,[2],inactive
CCOP(=O)(OCC)Oc1cc(C)nc(C(C)C)n1,outcome,[3],inactive
CCC(=NOC/C=C/Cl)C1=C(O)CC(C2CCOCC2)CC1=O (stereo not given),AC50,[4],0.0699 µM (active)
same,outcome,[5],inactive
same,outcome,[3],inactive
CCc1cccc(C)c1N(C(=O)CCl)C(C)COC (stereo not given),outcome,[2],inactive
same,outcome,[3],inactive
CC1(C(=O)Nc2ccc(O)c(Cl)c2Cl)CCCCC1,outcome,[2],inactive
same,outcome,[3],inactive
CCOC(=O)CC(SP(=O)(OC)OC)C(=O)OCC (stereo not given),outcome,[3],inactive
same,outcome,[9],inactive
CCOP(=S)(OCC)SCCSCC,AC50,[4],72.2 µM (active)
same,AC50,[5],31.1 µM (active)
same,AC50,[6],34.3 µM (active)
same,outcome,[3],inactive
CCOC(=O)COc1cc(-c2nn(C)c(OC(F)F)c2Cl)c(F)cc1Cl,outcome,[2],inactive
same,outcome,[3],inactive
CCCCOC(=O)c1ccccc1C(=O)O,outcome,[2],inactive
same,outcome,[3],inactive
Nc1c(Cl)cc([N+](=O)[O-])cc1Cl,AC50,[3],93.6 µM (active)
C[Si](Cn1cncn1)(c1ccc(F)cc1)c1ccc(F)cc1,AC50,[4],76.6 µM (active)
same,AC50,[5],30.2 µM (active)
same,AC50,[6],50.7 µM (active)
same,outcome,[2],inactive
same,AC50,[3],35.9 µM (active)
same,outcome,[8],inactive
CC(Oc1cccc(Cl)c1)C(=O)O (stereo not given),outcome,[3],inactive
CC(C)=CC1C(C(=O)OCN2C(=O)C3=C(CCCC3)C2=O)C1(C)C (stereo not given),outcome,[3],inactive
CCc1cccc(CC)c1N(COC)C(=O)CCl,AC50,[3],27.6 µM (active)
CSC1=N[C@@](C)(c2ccccc2)C(=O)N1Nc1ccccc1,AC50,[5],30.1 µM (active)
same,AC50,[6],29.9 µM (active)
same,AC50,[3],37.6 µM (active)
CCOP(=O)(NC(C)C)Oc1ccc(SC)c(C)c1 (stereo not given),outcome,[2],inactive
same,AC50,[3],33.3 µM (active)
O=[N+]([O-])c1cc(C(F)(F)F)c(Cl)c([N+](=O)[O-])c1Nc1ncc(C(F)(F)F)cc1Cl,AC50,[4],15.5 µM (active)
same,AC50,[5],16.4 µM (active)
same,AC50,[6],15.2 µM (active)
same,AC50,[3],45.7 µM (active)
same,outcome,[7],inactive
same,outcome,[10],inactive
O=c1ccc(=O)[nH][nH]1,outcome,[3],inactive
COP(=O)(OC)OC(Br)C(Cl)(Cl)Br (stereo not given),outcome,[3],inactive
CCC(CC)Nc1c([N+](=O)[O-])cc(C)c(C)c1[N+](=O)[O-],outcome,[3],inactive
CNC(=O)Oc1cccc2c1OC(C)(C)O2,outcome,[2],inactive
same,outcome,[3],inactive
FC(F)C(F)(F)OCC(Cn1cncn1)c1ccc(Cl)cc1Cl (stereo not given),outcome,[4],inactive
same,outcome,[5],inactive
same,outcome,[2],inactive
same,AC50,[3],0.00154 µM (active)
CCCOCC(=Nc1ccc(Cl)cc1C(F)(F)F)n1ccnc1,outcome,[2],inactive
same,outcome,[3],inactive
Cc1cc(C2CC2)nc(Nc2ccccc2)n1,AC50,[3],62.8 µM (active)
COc1cccc(C(=O)NN(C(=O)c2cc(C)cc(C)c2)C(C)(C)C)c1C,outcome,[2],inactive
same,outcome,[3],inactive
CCOP(=S)(Oc1cnc(C(C)(C)C)nc1)OC(C)C (stereo not given),outcome,[3],inactive
S=C1NCCN1,outcome,[4],inactive
same,outcome,[5],inactive
same,outcome,[3],inactive
same,outcome,[7],inactive
same,outcome,[10],inactive
same,outcome,[8],inactive
Nc1nc(N)nc(NC2CC2)n1,outcome,[2],inactive
same,outcome,[3],inactive
Cc1nn(-c2cc(NS(C)(=O)=O)c(Cl)cc2Cl)c(=O)n1C(F)F,AC50,[4],0.114 µM (active)
same,outcome,[5],inactive
same,outcome,[3],inactive
CCC(=O)Nc1ccc(Cl)c(Cl)c1,outcome,[2],inactive
same,outcome,[3],inactive
CCOP(=S)(OCC)OC(Cl)C(Cl)(Cl)Cl (stereo not given),outcome,[3],inactive
